Source: PubChem BioAssay (several laboratories)
Sampled rows, rich in hits. Any-hit rate of the full collection: about 1.2%.
PLCb3 inh: PLC-beta3 (human) inhibition, primary screen; Q01970; Purified PLC-beta3, fluorogenic substrate, fluorescence; inhibition, % at 12.2 µM; 370,000 tested, 0.18% active; in the data active means inhibition above about 11%
PLCg1 inh: blocks human PLC-gamma1 enzyme activity. AID 720700. purified PLC-gamma1, fluorogenic substrate, fluorescence. 370,000 tested, 0.84% active. inhibition, % at 12.2 µM. P19174
GC-A act: GC-A (human) enzyme activation; P16066; HEK293 GC-A cells, cGMP TR-FRET, EC30 ANP; 0% at EC30 ANP, 100% saturating ANP; 370,000 tested, 0.14% active; AID 1671463; activation, % at 10 µM; in the data active means activation above about 40%
NPR2 activator: GC-B (human) receptor activation; P20594; HEK293-GC-B cells, CNP EC30, cGMP TR-FRET; 0% at EC30 CNP, 100% saturating CNP; activation, % at 10 µM; 370,000 tested, 0.11% active;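 active means activation at 10 µM reaching about 35% in either raw or pattern-adjusted values, limit read from the data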
PLCg1 ctr: inhibits human PLC-gamma1 in PLC-beta3 counter-screen; purified PLC-gamma1, fluorogenic substrate, fluorescence; 3,300 tested, 3.1% active; shares compounds with PLCg1 inh; inhibition, % at 12.3 µM
PLCb3 confirm: human PLC-beta3 inhibition, confirmation. shares compounds with PLCg1 inh. AID 743261. 3,300 tested, 1% active. purified PLC-beta3, fluorogenic substrate fluorescence. inhibition, % at 12.3 µM; in the data active means inhibition above about 11%
Of the large screens only hits and unclear results are named; the others gave an inactive call (follow-up assays come after a bar, where shown). Unless noted, no stated cut-off is given here; in the data, active means inhibition above about 9.5%; inactive means the rest.

COc1ccc(N2C(=O)CC(Sc3nnnn3-c3ccc(F)cc3)C2=O)cc1 (stereo not drawn)	none
CC(C)C[C@H](NC(=O)c1[nH]cnc1C(=O)N[C@@H](C)C(=O)OC(C)(C)C)C(=O)OC(C)(C)C	PLCb3 inh 11 | PLCg1 ctr inactive | PLCb3 confirm inactive
CCC1CCCCN1C(=O)c1ccccc1OC1CCN(S(C)(=O)=O)CC1 (stereo not drawn)	none
COC(=O)c1cccc(NC(=S)Nc2cc(Cl)ccc2OC)c1	none
CC(C)C[C@H](NC(=O)c1nc[nH]c1C(=O)NCC(=O)OC(C)(C)C)C(=O)OCc1ccccc1	PLCg1 inh 9.9 | PLCg1 ctr inactive | PLCb3 confirm inactive
O=C(NCc1ccccn1)c1cccc(NS(=O)(=O)c2cccc(Cl)c2)c1	none
S=c1nc(C23CC4CC(CC(C4)C2)C3)[nH][nH]1	PLCg1 inh 12 | PLCg1 ctr inactive | PLCb3 confirm inactive
S=C(NCc1ccco1)Nc1ccc(Br)cn1	none
CC(=O)NC(CCS(C)(=O)=O)C(=O)Nc1ccc(C)c(F)c1 (stereo not drawn)	none
CCN(CC)c1nc(N)c([N+](=O)[O-])c(NCCO)n1	PLCg1 inh 10 | PLCg1 ctr inactive | PLCb3 confirm inactive
CCCCCCCC1(C)NC(=O)NC1=O (stereo not drawn)	none
NC(=S)N=Nc1c(O)n(CC(=O)Nc2ccccc2)c2ccccc12	none
CCOC(=O)CSc1nc2ccccc2c(=O)n1CC1CCC(C(=O)NCc2ccco2)CC1 (stereo not drawn)	PLCg1 inh 10.0 | PLCg1 ctr inactive | PLCb3 confirm inactive
CN(Cc1cccc2cnccc12)C(=O)CCc1nnc(CCc2ccccc2)o1	none
O=C(CSc1nnc(-c2ccccn2)n1Cc1ccco1)Nc1ccc(Oc2ccccc2)cc1	PLCg1 inh 11 | PLCg1 ctr inactive | PLCb3 confirm inactive
COc1ccc(C(c2nnnn2C(C)(C)C)N2CCN(C/C=C/c3ccccc3)CC2)cc1 (stereo not drawn)	PLCg1 inh 11.4 | PLCg1 ctr inactive | PLCb3 confirm inactive
O=C(O)Cn1ccnc1[N+](=O)[O-]	PLCg1 inh 10 | PLCg1 ctr inactive | PLCb3 confirm inactive
CC(C)(C)c1ccc(OCC(O)CN2CCN(C(=O)c3ccccc3)CC2)cc1 (stereo not drawn)	PLCg1 inh 14 | PLCg1 ctr inactive | PLCb3 confirm inactive
CCOc1ccc(C(=O)Nc2ccc3c(c2)OCCO3)cc1OC	none
Cc1cccn2cc(CNC(=O)c3ccco3)nc12	PLCb3 inh 11 | PLCg1 ctr inactive | PLCb3 confirm inactive
O=C(c1ccc(NC2=NC3CS(=O)(=O)CC3S2)cc1)N1CCN(Cc2ccccc2)CC1 (stereo not drawn)	PLCg1 inh 9.8 | PLCg1 ctr inactive | PLCb3 confirm inactive
Cn1c(N=Nc2ccccc2)nc2ccccc21	PLCb3 inh 12 | PLCg1 ctr inactive | PLCb3 confirm inactive
O=C(Nc1ncccc1O)c1cccc(S(=O)(=O)N2CCCC2)c1	none
CC(=O)NC1c2ccccc2C(=O)N1Cc1ccccc1 (stereo not drawn)	PLCg1 inh 11 | PLCg1 ctr inactive | PLCb3 confirm inactive
CC(NCC(=O)Nc1ccccc1C(=O)NC1CC1)c1ccc(S(N)(=O)=O)cc1 (stereo not drawn)	none
CC12CCC(CC1=O)C2(C)C (stereo not drawn)	none
O=C(c1cccc(Cl)c1)N1CCN(c2ccc3c(c2)C2CC3CCN2C(=O)OCc2ccccc2)CC1 (stereo not drawn)	none
CCOC(=O)/C(C#N)=C1/C=CN(C)C=N1	PLCg1 inh 10 | PLCg1 ctr 14 | PLCb3 confirm inactive
O=C(O)CCC(=O)Nc1ccc(Br)cn1	PLCg1 inh 10 | PLCg1 ctr inactive | PLCb3 confirm inactive
CCOc1ccccc1Nc1nc(N)nc(CSc2nccc(C)n2)n1	none
CCOc1ccc(Cl)cc1-c1cc(C(=O)Nc2cc(OC)c(OC)c(OC)c2)[nH]n1	none
C/C(=N\N1CCN(C2c3ccccc3-c3ccccc32)CC1)c1ccncc1	none
COC(=O)C1CCN(S(=O)(=O)CCNC(=O)c2ccccc2)CC1	none
COc1ccc(-c2csc3nc(-c4ccc(C)cc4)oc(=O)c23)cc1OC	none
COc1ccc(CCN2CC(C(=O)OCC(=O)N(C)Cc3ccccc3)CC2=O)cc1OC (stereo not drawn)	none
CCCNC(=O)COC(=O)CCC(=O)c1ccc(F)cc1	PLCg1 inh 9.8 | PLCg1 ctr inactive | PLCb3 confirm inactive
Cc1ccc2c(CN3CCC(C)CC3)cc(=O)oc2c1	none
Cc1ccc(NC(=S)N(N)CCO)cc1	PLCg1 inh 12 | PLCg1 ctr inactive | PLCb3 confirm inactive
CCOc1ncccc1C(=O)NNC(=O)c1csc(N2CCOCC2)n1	none
CC1(C(=O)NS(=O)(=O)c2cccc(Cl)c2)CCN1C(=O)CC1CCCCC1 (stereo not drawn)	none
COC(=O)Cn1cnc2sc(C)c(S(=O)(=O)N3CCN(c4ccccc4OC)CC3)c2c1=O	PLCg1 inh 10 | PLCg1 ctr inactive | PLCb3 confirm inactive
Cc1ccc(C)c(Cn2c(C(C)O)nc3ccccc32)c1 (stereo not drawn)	PLCg1 inh 11 | PLCg1 ctr inactive | PLCb3 confirm inactive
CC(=O)Nc1ccc(S(=O)(=O)N(Cc2ccccc2)c2ccccc2)cc1	none
O=C(CN1C(=O)COc2ccccc21)N1CCCc2ccccc21	none (no result: PLCb3 inh, PLCg1 inh)
O=C(c1ccc(Cl)cc1)C1CCN(Cc2ccccc2)CC1	none
CCOC(=O)COc1ccc(S(=O)(=O)N2CCN(c3ccc(OC)cc3)CC2)cc1	PLCg1 inh 9.5 | PLCg1 ctr inactive | PLCb3 confirm inactive
CC(C)CNC(=O)NC(=O)COC(=O)c1cc([N+](=O)[O-])ccc1NCc1ccccc1Cl	none
CCCS(=O)(=O)NC(=O)C1(C)CCN(C(=O)c2cc(C)on2)C1 (stereo not drawn)	PLCg1 inh 9.5 | PLCg1 ctr inactive | PLCb3 confirm inactive
COC(=O)CNC(=O)C(NC(=O)OCc1ccccc1)C(C)C (stereo not drawn)	none
CCc1ccccc1NC(=O)CN(C)C(=O)COC(=O)c1cccnc1Cl	PLCg1 inh 10 | PLCg1 ctr inactive | PLCb3 confirm inactive
CC(NC(C)c1ccccc1Cl)C(=O)Nc1cccc(S(=O)(=O)N2CCCCC2)c1 (stereo not drawn)	PLCg1 inh 9.8 | PLCg1 ctr inactive | PLCb3 confirm inactive
CC(C)C(NC(=O)OCc1ccccc1)C(=O)NCC(=O)OC(C)(C)C (stereo not drawn)	PLCb3 inh 15 | PLCg1 ctr inactive | PLCb3 confirm inactive
O=C(NCc1ccccc1Cl)C1CCCN1C(=O)NCc1ccccc1 (stereo not drawn)	none
CCOC(=O)COc1ccc(S(=O)(=O)N2CCN(c3ccccc3F)CC2)cc1	none
